What was measured:
Test in all cases: DAPPL (digital affinity profiling via proximity ligation, sequencing); 10 mM Tris-HCl pH 7.5, 50 mM NaCl, 1 mM DTT, 4% glycerol, room temperature, 30 min; GST-TFs on glutathione beads, 16-mer random dsDNA library, 0.1% formaldehyde crosslink after washing; high values mean tight binding
FLI1 = target: T1, FLI1 (Homo sapiens, UniProt Q01543 1-452); details: protein: recombinant; tags: N-terminal GST; dsDNA, one strand shown
T1 sequence: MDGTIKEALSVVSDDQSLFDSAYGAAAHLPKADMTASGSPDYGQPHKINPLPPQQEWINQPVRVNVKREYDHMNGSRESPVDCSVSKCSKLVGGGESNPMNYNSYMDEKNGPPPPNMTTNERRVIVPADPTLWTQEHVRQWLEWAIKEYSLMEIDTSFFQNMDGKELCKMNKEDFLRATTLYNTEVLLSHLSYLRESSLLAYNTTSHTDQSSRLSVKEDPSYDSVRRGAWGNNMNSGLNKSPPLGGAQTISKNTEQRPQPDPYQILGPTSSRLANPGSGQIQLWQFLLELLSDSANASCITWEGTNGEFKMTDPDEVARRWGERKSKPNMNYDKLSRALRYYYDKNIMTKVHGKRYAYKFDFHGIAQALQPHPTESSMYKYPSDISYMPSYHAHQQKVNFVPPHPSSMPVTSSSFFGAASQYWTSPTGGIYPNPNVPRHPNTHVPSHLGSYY
Method in brief: (§1)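 Pools of DNA-barcoded human transcription factors, expressed in yeast as GST fusions on glutathione beads and combined with a tag-only sample, were incubated with 200 nmole of a 16-mer random double-stranded DNA library. Incubation took 30 min at room temperature in Tris/NaCl/DTT/glycerol buffer and was followed by washing, 0.1% formaldehyde crosslinking, proximity ligation (BsaI/T4 ligase, 1 h, 37 °C), PCR amplification and sequencing on an Illumina NextSeq500. Binding signal is the ratio of a hexamer's read frequency for a factor to its frequency for the tag-only sample.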

ELK1 = target: T2, ELK1 (Homo sapiens, UniProt P19419 1-428); details: protein: recombinant; tags: N-terminal GST; dsDNA, one strand shown
T2 sequence: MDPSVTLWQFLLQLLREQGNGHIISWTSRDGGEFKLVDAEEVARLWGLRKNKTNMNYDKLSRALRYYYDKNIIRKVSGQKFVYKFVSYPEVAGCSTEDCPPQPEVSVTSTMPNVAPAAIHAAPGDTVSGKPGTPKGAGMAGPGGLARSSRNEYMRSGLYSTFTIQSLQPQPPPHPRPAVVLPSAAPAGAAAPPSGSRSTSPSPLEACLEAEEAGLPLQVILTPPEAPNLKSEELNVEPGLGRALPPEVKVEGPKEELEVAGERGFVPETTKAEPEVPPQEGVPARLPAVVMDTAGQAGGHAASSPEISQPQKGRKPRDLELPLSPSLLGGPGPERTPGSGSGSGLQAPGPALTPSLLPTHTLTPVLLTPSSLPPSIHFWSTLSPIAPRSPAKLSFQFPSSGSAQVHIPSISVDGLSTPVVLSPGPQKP
Method in brief: as §1

GABPA = target: T3, GABPA (Homo sapiens, UniProt Q06546 1-454); details: protein: recombinant; tags: N-terminal GST; dsDNA, one strand shown
T3 sequence: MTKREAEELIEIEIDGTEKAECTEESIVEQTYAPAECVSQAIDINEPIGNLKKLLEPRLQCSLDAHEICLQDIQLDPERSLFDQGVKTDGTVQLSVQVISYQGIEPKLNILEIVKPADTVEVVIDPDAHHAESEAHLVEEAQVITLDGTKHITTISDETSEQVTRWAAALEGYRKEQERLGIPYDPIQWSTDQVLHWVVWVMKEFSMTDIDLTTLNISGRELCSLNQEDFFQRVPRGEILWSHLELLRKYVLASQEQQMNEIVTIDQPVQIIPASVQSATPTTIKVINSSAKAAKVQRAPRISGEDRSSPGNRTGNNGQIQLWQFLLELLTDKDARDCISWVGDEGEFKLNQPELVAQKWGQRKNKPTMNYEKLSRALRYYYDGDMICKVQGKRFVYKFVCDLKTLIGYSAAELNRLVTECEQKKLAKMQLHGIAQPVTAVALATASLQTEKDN
Method in brief: as §1

ERG = target: T4, ERG (Homo sapiens, UniProt P11308 1-479); details: protein: recombinant; tags: N-terminal GST; dsDNA, one strand shown
T4 sequence: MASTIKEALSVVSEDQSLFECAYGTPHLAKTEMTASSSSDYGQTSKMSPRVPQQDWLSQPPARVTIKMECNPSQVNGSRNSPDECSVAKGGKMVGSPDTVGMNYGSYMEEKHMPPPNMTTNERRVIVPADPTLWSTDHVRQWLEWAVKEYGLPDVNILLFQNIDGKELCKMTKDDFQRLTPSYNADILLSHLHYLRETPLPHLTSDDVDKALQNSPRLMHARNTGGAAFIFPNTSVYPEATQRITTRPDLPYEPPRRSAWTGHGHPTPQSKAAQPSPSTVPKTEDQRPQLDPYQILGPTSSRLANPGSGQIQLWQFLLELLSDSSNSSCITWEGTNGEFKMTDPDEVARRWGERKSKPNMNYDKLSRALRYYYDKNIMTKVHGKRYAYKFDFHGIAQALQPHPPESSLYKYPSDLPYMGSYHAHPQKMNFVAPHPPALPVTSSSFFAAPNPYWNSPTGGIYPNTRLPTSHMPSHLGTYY
Method in brief: as §1

ELF1 = ELF1 (Homo sapiens, UniProt P32519 1-619); details: protein: recombinant; tags: N-terminal GST; dsDNA, one strand shown
Chain of ELF1 (P32519 whole entry): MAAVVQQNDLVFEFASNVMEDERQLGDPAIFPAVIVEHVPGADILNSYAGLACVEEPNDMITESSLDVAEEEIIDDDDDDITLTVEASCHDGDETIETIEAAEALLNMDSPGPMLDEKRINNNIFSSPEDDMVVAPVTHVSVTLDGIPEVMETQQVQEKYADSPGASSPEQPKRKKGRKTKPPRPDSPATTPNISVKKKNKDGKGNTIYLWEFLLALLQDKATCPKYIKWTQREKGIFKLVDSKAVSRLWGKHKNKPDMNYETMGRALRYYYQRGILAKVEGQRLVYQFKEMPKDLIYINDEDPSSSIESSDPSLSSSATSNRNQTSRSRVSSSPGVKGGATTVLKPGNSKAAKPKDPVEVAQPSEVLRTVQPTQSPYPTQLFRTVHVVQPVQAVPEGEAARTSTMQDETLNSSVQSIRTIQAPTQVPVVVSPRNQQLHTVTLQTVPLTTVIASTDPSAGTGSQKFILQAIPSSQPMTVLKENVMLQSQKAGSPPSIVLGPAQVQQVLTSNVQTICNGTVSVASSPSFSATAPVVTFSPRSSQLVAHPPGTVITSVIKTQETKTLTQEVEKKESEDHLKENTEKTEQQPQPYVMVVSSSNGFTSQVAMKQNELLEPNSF
Method in brief: as §1

EHF = target: T5, EHF (Homo sapiens, UniProt Q9NZC4 1-300); details: protein: recombinant; tags: N-terminal GST; dsDNA, one strand shown
T5 sequence: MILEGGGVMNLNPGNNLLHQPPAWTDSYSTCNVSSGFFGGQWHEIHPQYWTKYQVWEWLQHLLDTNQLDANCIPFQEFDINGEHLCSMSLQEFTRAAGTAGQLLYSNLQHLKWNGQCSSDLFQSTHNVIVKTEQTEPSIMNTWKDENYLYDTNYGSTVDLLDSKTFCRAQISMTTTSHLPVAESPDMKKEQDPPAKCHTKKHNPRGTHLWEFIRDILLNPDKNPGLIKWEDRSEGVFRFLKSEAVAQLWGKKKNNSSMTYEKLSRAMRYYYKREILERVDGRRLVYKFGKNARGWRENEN
Method in brief: as §1

SPI1 = SPI1 (Homo sapiens, UniProt P17947 1-270); details: protein: recombinant; tags: N-terminal GST; dsDNA, one strand shown
Method in brief: as §1

SPIB = SPIB (Homo sapiens, UniProt Q01892 1-262); details: protein: recombinant; tags: N-terminal GST; dsDNA, one strand shown
Chain of SPIB (Q01892 whole entry): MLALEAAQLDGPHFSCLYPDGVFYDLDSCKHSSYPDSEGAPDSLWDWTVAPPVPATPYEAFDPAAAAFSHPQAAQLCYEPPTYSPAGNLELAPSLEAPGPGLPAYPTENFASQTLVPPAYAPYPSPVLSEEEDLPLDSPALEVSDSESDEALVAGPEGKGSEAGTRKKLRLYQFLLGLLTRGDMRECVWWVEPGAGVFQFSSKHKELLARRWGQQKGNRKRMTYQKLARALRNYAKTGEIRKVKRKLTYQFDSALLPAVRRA
Method in brief: as §1

ELK3 = target: T6, ELK3 (Homo sapiens, UniProt P41970 1-407); details: protein: recombinant; tags: N-terminal GST; dsDNA, one strand shown
T6 sequence: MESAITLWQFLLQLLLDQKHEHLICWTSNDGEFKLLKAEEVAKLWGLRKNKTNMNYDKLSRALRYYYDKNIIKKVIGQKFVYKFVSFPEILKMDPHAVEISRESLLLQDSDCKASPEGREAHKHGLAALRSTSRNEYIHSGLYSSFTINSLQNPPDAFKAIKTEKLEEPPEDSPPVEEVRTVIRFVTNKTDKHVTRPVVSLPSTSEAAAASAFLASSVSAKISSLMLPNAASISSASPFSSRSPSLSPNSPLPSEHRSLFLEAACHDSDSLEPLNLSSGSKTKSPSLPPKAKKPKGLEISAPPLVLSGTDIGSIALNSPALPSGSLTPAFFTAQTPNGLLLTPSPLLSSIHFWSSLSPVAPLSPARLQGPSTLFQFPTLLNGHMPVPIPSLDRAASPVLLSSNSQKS
Method in brief: as §1

FEV = target: T7, FEV (Homo sapiens, UniProt Q99581 1-238); details: protein: recombinant; tags: N-terminal GST; dsDNA, one strand shown
T7 sequence: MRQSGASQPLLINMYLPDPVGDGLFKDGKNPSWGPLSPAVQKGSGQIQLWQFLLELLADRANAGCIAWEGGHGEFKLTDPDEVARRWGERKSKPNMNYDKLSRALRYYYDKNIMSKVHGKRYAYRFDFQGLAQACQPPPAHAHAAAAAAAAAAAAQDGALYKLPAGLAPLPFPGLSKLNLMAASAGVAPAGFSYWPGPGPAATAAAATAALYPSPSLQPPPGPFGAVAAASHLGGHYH
Method in brief: as §1

ETV5 = ETV5 (Homo sapiens, UniProt P41161 1-510); details: protein: recombinant; tags: N-terminal GST; dsDNA, one strand shown
Chain of ETV5 (P41161 whole entry): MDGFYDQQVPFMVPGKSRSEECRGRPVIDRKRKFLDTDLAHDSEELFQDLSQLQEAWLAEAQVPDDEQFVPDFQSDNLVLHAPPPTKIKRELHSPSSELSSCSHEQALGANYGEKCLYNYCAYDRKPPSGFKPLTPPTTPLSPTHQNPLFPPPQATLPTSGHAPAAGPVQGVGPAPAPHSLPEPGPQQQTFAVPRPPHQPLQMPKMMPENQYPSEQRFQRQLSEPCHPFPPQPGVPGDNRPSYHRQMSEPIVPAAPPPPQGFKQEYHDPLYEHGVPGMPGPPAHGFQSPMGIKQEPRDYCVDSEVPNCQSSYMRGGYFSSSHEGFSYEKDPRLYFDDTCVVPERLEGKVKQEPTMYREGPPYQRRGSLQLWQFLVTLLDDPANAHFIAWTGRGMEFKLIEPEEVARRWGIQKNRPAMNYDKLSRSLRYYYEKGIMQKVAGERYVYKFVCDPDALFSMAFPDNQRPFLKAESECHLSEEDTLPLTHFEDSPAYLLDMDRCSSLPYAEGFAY
Method in brief: as §1

HSF1 = HSF1 (Homo sapiens, UniProt Q00613 1-529); details: protein: recombinant; tags: N-terminal GST; chain copies: 3; dsDNA, one strand shown
Chain of HSF1 (Q00613 whole entry): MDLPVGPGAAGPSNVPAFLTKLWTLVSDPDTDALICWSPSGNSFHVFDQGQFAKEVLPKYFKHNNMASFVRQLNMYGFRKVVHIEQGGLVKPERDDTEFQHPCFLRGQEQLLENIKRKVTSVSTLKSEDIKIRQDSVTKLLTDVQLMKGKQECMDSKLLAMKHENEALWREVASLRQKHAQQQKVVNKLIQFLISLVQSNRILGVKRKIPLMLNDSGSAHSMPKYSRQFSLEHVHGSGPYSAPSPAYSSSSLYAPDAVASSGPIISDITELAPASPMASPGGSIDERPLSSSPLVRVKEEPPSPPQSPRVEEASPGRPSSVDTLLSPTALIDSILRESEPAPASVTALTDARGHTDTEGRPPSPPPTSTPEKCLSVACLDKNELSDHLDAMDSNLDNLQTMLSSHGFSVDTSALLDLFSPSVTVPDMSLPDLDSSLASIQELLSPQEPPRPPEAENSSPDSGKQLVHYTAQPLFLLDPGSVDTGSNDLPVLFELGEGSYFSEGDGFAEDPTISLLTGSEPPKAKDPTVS
Method in brief: as §1

SPIC = target: T8, SPIC (Homo sapiens, UniProt Q8N5J4 1-248); details: protein: recombinant; tags: N-terminal GST; dsDNA, one strand shown
T8 sequence: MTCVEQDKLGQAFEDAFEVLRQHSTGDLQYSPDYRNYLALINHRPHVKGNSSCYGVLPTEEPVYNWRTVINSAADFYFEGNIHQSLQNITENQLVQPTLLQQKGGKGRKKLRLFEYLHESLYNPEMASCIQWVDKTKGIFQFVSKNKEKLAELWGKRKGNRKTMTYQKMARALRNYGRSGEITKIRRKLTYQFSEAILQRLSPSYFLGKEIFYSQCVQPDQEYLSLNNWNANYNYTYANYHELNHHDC
Method in brief: as §1

ELF4 = ELF4 (Homo sapiens, UniProt Q99607 1-663); details: protein: recombinant; tags: N-terminal GST; dsDNA, one strand shown
Chain of ELF4 (Q99607 whole entry): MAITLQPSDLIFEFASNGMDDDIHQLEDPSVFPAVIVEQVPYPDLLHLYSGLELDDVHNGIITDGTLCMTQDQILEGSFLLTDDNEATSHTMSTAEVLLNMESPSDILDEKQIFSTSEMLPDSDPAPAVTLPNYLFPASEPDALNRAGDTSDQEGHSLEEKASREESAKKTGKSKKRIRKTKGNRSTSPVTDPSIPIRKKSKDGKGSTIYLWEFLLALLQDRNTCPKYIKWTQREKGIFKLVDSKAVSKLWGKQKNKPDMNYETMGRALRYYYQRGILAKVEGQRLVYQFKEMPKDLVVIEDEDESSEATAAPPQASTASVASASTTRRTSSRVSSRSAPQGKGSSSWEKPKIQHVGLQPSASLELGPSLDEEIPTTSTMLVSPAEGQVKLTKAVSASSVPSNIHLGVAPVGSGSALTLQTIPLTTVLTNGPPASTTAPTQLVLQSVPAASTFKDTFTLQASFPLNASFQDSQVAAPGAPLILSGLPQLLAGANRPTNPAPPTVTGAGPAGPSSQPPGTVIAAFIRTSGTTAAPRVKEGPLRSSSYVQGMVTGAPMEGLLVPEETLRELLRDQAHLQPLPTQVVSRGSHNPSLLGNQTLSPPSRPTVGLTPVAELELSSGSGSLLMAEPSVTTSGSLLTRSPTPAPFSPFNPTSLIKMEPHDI
Method in brief: as §1

ELK4 = target: T9, ELK4 (Homo sapiens, UniProt P28324-2 1-405); details: protein: recombinant; tags: N-terminal GST; dsDNA, one strand shown
T9 sequence: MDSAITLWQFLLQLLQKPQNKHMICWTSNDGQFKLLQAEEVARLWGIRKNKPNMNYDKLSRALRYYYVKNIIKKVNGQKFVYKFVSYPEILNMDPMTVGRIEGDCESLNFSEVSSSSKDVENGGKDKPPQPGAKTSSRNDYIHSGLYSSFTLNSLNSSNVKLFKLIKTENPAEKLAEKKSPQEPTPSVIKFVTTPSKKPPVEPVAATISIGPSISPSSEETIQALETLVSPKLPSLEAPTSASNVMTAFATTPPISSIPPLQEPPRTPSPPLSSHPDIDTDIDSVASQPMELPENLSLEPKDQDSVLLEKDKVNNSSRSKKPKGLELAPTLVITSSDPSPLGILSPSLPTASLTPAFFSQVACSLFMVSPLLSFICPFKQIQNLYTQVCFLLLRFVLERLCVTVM
Method in brief: as §1

ETV2 = target: T10, ETV2 (Homo sapiens, UniProt O00321 1-342); details: protein: recombinant; tags: N-terminal GST; dsDNA, one strand shown
T10 sequence: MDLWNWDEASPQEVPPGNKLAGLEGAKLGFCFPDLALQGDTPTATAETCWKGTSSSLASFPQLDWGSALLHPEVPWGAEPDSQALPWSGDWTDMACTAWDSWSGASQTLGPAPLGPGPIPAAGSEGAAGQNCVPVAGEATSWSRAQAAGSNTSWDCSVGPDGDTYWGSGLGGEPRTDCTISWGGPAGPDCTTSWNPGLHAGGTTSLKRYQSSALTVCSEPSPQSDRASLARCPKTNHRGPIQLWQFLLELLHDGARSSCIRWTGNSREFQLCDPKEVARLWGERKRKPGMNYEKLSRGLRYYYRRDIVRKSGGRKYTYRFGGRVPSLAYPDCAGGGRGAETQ
Method in brief: as §1

ELF3 = target: T11, ELF3 (Homo sapiens, UniProt P78545 1-371); details: protein: recombinant; tags: N-terminal GST; dsDNA, one strand shown
T11 sequence: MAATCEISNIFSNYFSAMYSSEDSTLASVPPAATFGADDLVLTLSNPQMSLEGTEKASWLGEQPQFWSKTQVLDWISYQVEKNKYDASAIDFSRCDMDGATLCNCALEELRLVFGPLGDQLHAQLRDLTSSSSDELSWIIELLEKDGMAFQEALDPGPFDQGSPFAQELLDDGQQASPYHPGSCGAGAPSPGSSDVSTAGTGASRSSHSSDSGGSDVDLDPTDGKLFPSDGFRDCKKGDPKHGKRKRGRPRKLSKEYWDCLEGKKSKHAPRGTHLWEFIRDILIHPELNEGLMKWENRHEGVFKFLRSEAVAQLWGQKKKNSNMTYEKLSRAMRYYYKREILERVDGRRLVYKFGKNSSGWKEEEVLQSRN
Method in brief: as §1

CRX = CRX (Homo sapiens, UniProt O43186 1-299); details: protein: recombinant; tags: N-terminal GST; dsDNA, one strand shown
Chain of CRX (O43186 whole entry): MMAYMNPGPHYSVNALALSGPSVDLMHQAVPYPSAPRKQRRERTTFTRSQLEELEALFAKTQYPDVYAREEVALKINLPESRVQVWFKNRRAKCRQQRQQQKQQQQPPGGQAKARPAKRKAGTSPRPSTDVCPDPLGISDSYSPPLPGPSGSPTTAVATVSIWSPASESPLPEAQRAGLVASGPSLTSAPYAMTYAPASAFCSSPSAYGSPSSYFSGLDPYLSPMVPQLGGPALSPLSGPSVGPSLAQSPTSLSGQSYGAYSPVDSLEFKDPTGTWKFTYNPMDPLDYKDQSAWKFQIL
Method in brief: as §1

ETV1 = ETV1 (Homo sapiens, UniProt P50549 1-477); details: protein: recombinant; tags: N-terminal GST; dsDNA, one strand shown
Chain of ETV1 (P50549 whole entry): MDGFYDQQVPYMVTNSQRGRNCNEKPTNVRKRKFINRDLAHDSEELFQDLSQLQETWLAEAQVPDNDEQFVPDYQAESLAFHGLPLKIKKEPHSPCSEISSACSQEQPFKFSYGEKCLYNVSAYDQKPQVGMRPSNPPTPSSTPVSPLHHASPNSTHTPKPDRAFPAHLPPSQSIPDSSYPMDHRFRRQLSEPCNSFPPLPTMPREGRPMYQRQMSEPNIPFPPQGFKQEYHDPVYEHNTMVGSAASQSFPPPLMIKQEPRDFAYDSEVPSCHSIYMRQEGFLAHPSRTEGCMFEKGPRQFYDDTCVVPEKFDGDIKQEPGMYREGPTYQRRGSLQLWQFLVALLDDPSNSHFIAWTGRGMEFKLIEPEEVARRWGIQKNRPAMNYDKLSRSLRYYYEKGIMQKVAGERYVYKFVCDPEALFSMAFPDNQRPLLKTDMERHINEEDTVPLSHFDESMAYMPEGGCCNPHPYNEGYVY
Method in brief: as §1

GCTCGC
binding signal (FLI1): 1.39 fold enrichment (6-mer frequency, TF over GST control)
binding signal (ELK1): 1.29 fold enrichment (6-mer frequency, TF over GST control)
binding signal (GABPA): 1.41 fold enrichment (6-mer frequency, TF over GST control)
binding signal (ERG): 1.29 fold enrichment (6-mer frequency, TF over GST control)
binding signal (ELF1): 1.42 fold enrichment (6-mer frequency, TF over GST control)
binding signal (EHF): 1.27 fold enrichment (6-mer frequency, TF over GST control)
binding signal (SPI1): 1.29 fold enrichment (6-mer frequency, TF over GST control)
binding signal (SPIB): 1.42 fold enrichment (6-mer frequency, TF over GST control)
binding signal (ELK3): 1.38 fold enrichment (6-mer frequency, TF over GST control)
binding signal (FEV): 1.42 fold enrichment (6-mer frequency, TF over GST control)
binding signal (ETV5): 1.32 fold enrichment (6-mer frequency, TF over GST control)
binding signal (HSF1): 1.25 fold enrichment (6-mer frequency, TF over GST control)
binding signal (SPIC): 1.44 fold enrichment (6-mer frequency, TF over GST control)
binding signal (ELF4): 1.28 fold enrichment (6-mer frequency, TF over GST control)
binding signal (ELK4): 1.52 fold enrichment (6-mer frequency, TF over GST control)
binding signal (ETV2): 1.17 fold enrichment (6-mer frequency, TF over GST control)
binding signal (ELF3): 1.51 fold enrichment (6-mer frequency, TF over GST control)
binding signal (CRX): 1.12 fold enrichment (6-mer frequency, TF over GST control)
binding signal (ETV1): 1.37 fold enrichment (6-mer frequency, TF over GST control)

Reference: paper PMC7862700, “An all-to-all approach to the identification of sequence-specific readers for epigenetic DNA modifications on cytosine”
